Vif inh = HIV Vif inhibition. 0.35% of 340,000 active. HEK293T cells, Vif self-association by quenched fluorescence, imaging, 24 h. inhibition, % at 7.49 µM. AID 602346; in the data active = inhibition above about 50%, passing the limit was not always enough; inconclusive = no clear call, values can overlap the other calls; inactive = below about 31%
N-glyco inh = N-linked glycosylation inhibition; D54 ERlucT glycosylation luciferase reporter, 24 h; percent of 100 nM tunicamycin response; reporter increase, % at 12.5 µM; 0.23% of 360,000 active; AID 588692;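 active = mean luciferase reporter signal, scaled so untreated is 0 and the glycosylation-blocking control 100, at or above a set limit in every replicate; inconclusive = mean reaches the limit but not every replicate does; inactive = mean below the limit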;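 note: luciferase carries N-glycosylation sites so blocking glycosylation raises the light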
PvdQ inh = P. aeruginosa PvdQ acylase inhibition; purified PvdQ acylase, fluorescence plate reader; inhibition, % at 10 µM; 0.063% of 340,000 active; in the data active = inhibition above about 30%, passing the limit was not always enough; inconclusive = no clear call, values can overlap the other calls
MITF TRPM1 HTS = increases MITF-driven TRPM1 promoter luciferase signal; SK-MEL-5 TRPM1-promoter luciferase, 24 h; % of positive control, neutral wells = 0; activation, % at 12.5 µM; 0.75% of 300,000 active;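 active = mean activation of at least 80% with every replicate also reaching 80%; inconclusive = mean reaches 80% but some replicate falls short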
Wnt act = activates Wnt/beta-catenin signaling in a reporter cell assay. activator, plate reader. activation, % at 9.35 µM. 1.2% of 300,000 active; in the data active = activation above about 30%, passing the limit was not always enough; inconclusive = no clear call, values can overlap the other calls
esBAF inh = SWI/SNF esBAF complex inhibition; AID 602393; reporter increase, % at 12.5 µM; 2% of 350,000 active; mouse ES cells, Bmi1-luciferase knock-in reporter, 24 h; 100% = twice the neutral-well signal; in the data active = activation above about 40%; inconclusive = no clear call, values can overlap the other calls;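 note: a rise in the Bmi1 reporter signal indicates esBAF inhibition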
A number is an active result. The list is not random: actives were taken first. Their share in the collection is about 2.9%.

`CCCNC(=O)N1[C@@H](CO)[C@@H](c2ccc(C3=CCCC3)cc2)[C@@H]1CNC(C)=O` gave esBAF inh inactive.
CCNC(=O)C[C@@H]1CC[C@@H]2[C@H](COC[C@@H](O)CN2C(=O)c2cc(Cl)cc(Cl)c2)O1 was read as esBAF inh inactive.
Screening CC(C)NC(=O)N[C@H]1CC[C@@H](CCn2cc(-c3ccccc3)nn2)O[C@@H]1CO returned esBAF inh inactive.
`CSc1ccc(CN(C)CC(=O)NCCc2ccccc2)cc1` gave Vif inh 69.3, N-glyco inh inactive, PvdQ inh inactive, MITF TRPM1 HTS inactive, Wnt act inactive and esBAF inh inactive.
Screening CSc1nc2sc(-c3ccccc3)cc2c(=O)n1N returned Vif inh inactive, N-glyco inh inactive, PvdQ inh inactive, MITF TRPM1 HTS inactive and esBAF inh 57.
`Clc1ccc(C2=Nn3c(nnc3-c3n[nH]c4c3CCC4)SC2)cc1` gave Vif inh inactive, N-glyco inh 37.1, PvdQ inh inactive, MITF TRPM1 HTS inactive and esBAF inh inactive.
CCCCn1cnc2c(sc3nc4c(cc32)CSC(C)(C)C4)c1=O was read as Vif inh inactive, N-glyco inh inactive, PvdQ inh inactive, MITF TRPM1 HTS inactive, Wnt act inactive and esBAF inh 47.
Screening Cc1ccc(C)c(C(=O)O/N=C(\N)c2ccc(Br)cc2)c1 returned Vif inh inactive, N-glyco inh inactive, PvdQ inh inactive, Wnt act inactive and esBAF inh 43.
`CCC(C)c1ccc(O)c(NC(=O)c2cccnc2)c1` (stereo not given) gave Vif inh inactive, N-glyco inh inactive, PvdQ inh inactive, MITF TRPM1 HTS inactive and esBAF inh inactive.
Screening C[C@@H]1CN([C@H](C)CO)C(=O)Cc2cc(NC(=O)Cc3cn(C)c4ccccc34)ccc2O[C@H]1CN(C)C(=O)Nc1ccc(F)cc1 returned esBAF inh inactive.
Screening O=C(CNC(=O)c1ccccc1)OCC(=O)c1cccs1 returned Vif inh inactive, N-glyco inh inactive, PvdQ inh inactive, MITF TRPM1 HTS inactive, Wnt act inactive and esBAF inh inactive.
C[C@@H]1CN([C@@H](C)CO)C(=O)c2cc(NC(=O)NC3CCCCC3)ccc2O[C@@H](C)CCCCO[C@H]1CN(C)C(=O)Nc1ccccc1 was read as esBAF inh inactive.
For OCc1ccccc1OCCCOc1cccc2cccnc12 the results were Vif inh inactive, N-glyco inh inactive, PvdQ inh inactive, MITF TRPM1 HTS inactive, Wnt act inactive and esBAF inh 43.5.
`Cc1ccc(NC(=S)c2ccncc2)cc1` gave Vif inh inactive, N-glyco inh inactive, PvdQ inh inactive, MITF TRPM1 HTS inactive, Wnt act inactive and esBAF inh inactive.
`CCOc1ccc(-c2n[nH]c(C(=O)NN)c2C)cc1` gave Vif inh inactive, N-glyco inh inactive, PvdQ inh inactive, MITF TRPM1 HTS inactive, Wnt act inactive and esBAF inh 55.
`COc1cccc(/C=N/Nc2ccc(Cl)nn2)c1OC` gave Vif inh inactive, N-glyco inh inactive, PvdQ inh inactive and Wnt act inactive.
COc1ccccc1C(=O)O/N=C(\N)c1ccccn1 was read as Vif inh inactive, N-glyco inh inactive, PvdQ inh inactive, Wnt act 54 and esBAF inh inactive.
`O=C(Nc1ccc(CN2CCOCC2)cc1)c1ccccc1F` gave Vif inh inactive, N-glyco inh inactive, PvdQ inh inactive, Wnt act 39 and esBAF inh inactive.
COc1ccc(NC(=O)C2C(c3ccc4c(c3)OCO4)=Nc3ccccc3N2C(=O)c2cccc(C(F)(F)F)c2)cc1 (stereo not given) was read as Wnt act inactive.
Screening C[C@H]1CN([C@@H](C)CO)C(=O)Cc2cc(NS(=O)(=O)c3ccc(F)cc3)ccc2O[C@H]1CN(C)S(=O)(=O)c1ccc(Cl)cc1 returned esBAF inh inactive.
For [O-]/[N+](=N\Nc1ccc(Cl)cc1)c1ccccc1 the results were Vif inh inactive, N-glyco inh inactive, PvdQ inh inactive, MITF TRPM1 HTS inactive, Wnt act inactive and esBAF inh 52.
Screening CCCOc1ccc(C(=O)CCC(=O)OCC(=O)Nc2cccc(S(N)(=O)=O)c2)cc1 returned Vif inh inactive, N-glyco inh inactive, PvdQ inh 49, MITF TRPM1 HTS inactive, Wnt act inactive and esBAF inh inactive.

Assay outcomes (PubChem BioAssay)
